PubChem BioAssay (Tox21)
The source made the active and inactive calls. A call without a number means that no potency is given here. The call rests on the fitted dose curve; in most records, active means well fitted activation curve with a large enough effect in the repeat runs; inconclusive means weak or mixed curves; inactive means flat fitted curve, though single readings scatter.

Test: A CellTox Green Cytotoxicity Assay to monitor cytotoxicity in HepG2 cells - 0 hour (AID 1224882); further: nearly all actives have a fitted effect of over 35% in size
Details: CellTox Green fluorescence; series mostly up to 76.8 µM; cytotoxicity: at the top concentration
Description: National Center for Advancing Translational Sciences [NCATS]
NIH Chemical Genomics Center [NCGC]
U.S. Environmental Protection Agency [EPA]
National Institutes of Environmental Health Sciences [NIEHS]
National Toxicology Program [NTP]
Cell-based models are critical for drug discovery. Determining the natural cytotoxic effects resulting from test compounds is an essential research activity. A CellTox Green Cytotoxicity Assay to monitor cytotoxicity in real time of continues cell culture during 40 hours of the compound treatment was used to screen Tox21 10K library compounds in HepG2 cells. CellTox Green Cytotoxicity Assay is a nonlytic, homogeneous, biofluorescent method to measure cytotoxicity in cell culture after experimental manipulation. The assay system uses a proprietary asymmetric cyanine dye that is excluded from viable cells but preferentially stains the dead cell's DNA. […] Viable cells produce no appreciable increases in fluorescence. Therefore, the fluorescence signal produced by the binding interaction with dead cell DNA is proportional to cytotoxicity.
The mixture of HepG2 cell suspension and reagents were dispensed at 600cells/6 ul/well in 1536-well tissue culture treated black solid bottom plates using a Multidrop dispenser. After the assay plates were incubated at a 37 C/5% CO2 incubator for 5 hours, 23 nL of compounds dissolved in DMSO, positive and negative controls was transferred to the assay plate by a pintool work station. The plates were incubated at 37 C for 40 hours. The fluorescence intensity were measured at 0h, 8h, 16h, 24h, 32h and 40h time points using ViewLux plate reader during compound treatment.

| SMILES | Potency | cytotoxicity |
| --- | --- | --- |
| CCCN(CCC)C(=O)SCC | inactive | – |
| CC(=O)c1nccs1 | inactive | – |
| O=c1n(CCCN2CCN(c3cccc(Cl)c3)CC2)nc2ccccn12 | inactive | – |
| C[n+]1ccn(CCO)c1 | inactive | – |
| Cc1cccc(C)c1[N+](=O)[O-] | inactive | – |
| O=C(c1ccccc1)c1ccc(O)c(O)c1O | inactive | – |
| CO[Si](CCCNCCN)(OC)OC | – | -3.94% (inactive) |
| OCC(O)CS (stereo not given) | inactive | – |
| NC(=O)NC(N)=O | inactive | – |
| CS(=O)(=O)c1ccc(Cl)cc1 | inactive | – |
| CCn1cc(C(=O)O)c(=O)c2cc3c(cc21)OCO3 | inactive | – |
| C=CC(C)(C)C | inactive | – |
| CCCCC(CC)COC(=O)c1ccc(C(=O)OCC(CC)CCCC)cc1 (stereo not given) | inactive | – |
| O=[N+]([O-])c1cc(C(F)(F)F)ccc1Cl | inactive | – |
| COC(=O)CCCCC(=O)OC | inactive | – |
| CC(C)(C)NC[C@H](O)COc1nsnc1N1CCOCC1 | inactive | – |
| CC(=O)OC[C@H]1O[C@@](COC(C)=O)(O[C@H]2O[C@H](COC(C)=O)[C@@H](OC(C)=O)[C@H](OC(C)=O)[C@H]2OC(C)=O)[C@@H](OC(C)=O)[C@@H]1OC(C)=O | inactive | – |
| CC(=O)C(C)C | inactive | – |
| Brc1ccc(Oc2ccc(Br)cc2)cc1 | inactive | – |
| O=Cc1ccc(CO)o1 | inactive | – |

| SMILES | Potency | cytotoxicity |
| --- | --- | --- |
| Nc1cccc(N)n1 | inactive | – |
| C=C1C[C@]23C[C@@]1(O)CC[C@H]2[C@@]12C=C[C@H](O)[C@@](C)(C(=O)O1)[C@H]2[C@@H]3C(=O)O | inactive | – |
| CC1(C)C(=O)N(Cl)C(=O)N1Cl | inactive | – |
| C=C(C)CC(C)(C)C | inactive | – |
| CCCCCCCC(=O)O | inactive | – |
| CCc1cccc(O)c1 | inactive | – |
| Clc1cccc(Cl)c1NC1=NCCN1 | inactive | – |
| CC(O)CNCC(C)O (stereo not given) | inactive | – |
| N[C@@H](Cc1cc(I)c(Oc2ccc(O)c(I)c2)c(I)c1)C(=O)O | inactive | – |
| CN=C(NC#N)NCCSCc1nc[nH]c1C | inactive | – |
| COc1c2ccoc2cc2oc(=O)ccc12 | inactive | – |
| CC/C=C(\C(=O)N[C@@H]1C(=O)N2C(C(=O)OCOC(=O)C(C)(C)C)=C(COC(N)=O)CS[C@H]12)c1csc(N)n1 | inactive | – |
| Cc1ccncc1 | inactive | – |
| CC(C)=CCC/C(C)=C/C=O | inactive | – |
| CC(=O)OC(C)(C)C1CC=C(C)CC1 (stereo not given) | inactive | – |
| C=C(CC(=O)O)C(=O)O | inactive | – |
| CCCOC(=O)NCCCN(C)C | inactive | – |
| Nc1cccc(C(F)(F)F)c1 | inactive | – |
| O=c1c(O)c(-c2ccc(O)c(O)c2)oc2cc(O)cc(O)c12 | inactive | – |
| Nc1nc(N)c2nc(-c3ccccc3)c(N)nc2n1 | inactive | – |
